PubChem BioAssay (NCATS)
Inconclusive results are not listed. Unmarked numbers belong to inactive results. Calls of active or inactive are those of the source. The call rests on the fitted dose curve; in most records, active means well fitted cell-killing curve with a large enough effect; inconclusive means small, poorly fitted or top-dose-only effect, or effect the other way; inactive means no such curve, though single readings can be large or run the other way.

Assay: Quantitative High-Throughput drug screen in 47 multiple myeloma cell lines against the NCATS MIPE library collection: PE2_PLB cell viability assay (AID 1919869); further: nearly all actives have a fitted effect of over 35% in size
Conditions: PE2_PLB myeloma cells viability, ATP luminescence, 48 h; series mostly up to 45.8 µM; viability (% of control): at the top concentration
From the text: PI: Beverly A. Mock Ph.D.
Laboratory of Cancer Biology and Genetics,
Center for Cancer Research, National Cancer Institute,
National Institute of Health, Bethesda, Maryland
Drug resistance and disease progression are common in multiple myeloma (MM) patients, underscoring the need for new therapeutic combinations. […] We hypothesized that effective combinations would reduce MYC expression and enhance p16 activity. […] These preclinical data identify potentially useful drug combinations for evaluation in drug-resistant MM and reveal potential mechanisms of combined drug sensitivity.
Described herein is the primary MIPE qHTS used to cherrypick compounds. Validated compounds were then further tested for potential synergistic activiy.
[1] Peat TJ, Gaikwad SM, Dubois W, Gyabaah-Kessie N, Zhang S, Gorjifard S, Phyo Z, Andres M, Hughitt VK, Simpson RM, Miller MA, Girvin AT, Taylor A, Williams D, D'Antonio N, Zhang Y, Rajagopalan A, Flietner E, Wilson K, Zhang X, Shinn P, Klumpp-Thomas C, McKnight C, Itkin Z, Chen L, Kazandijian D, Zhang J, Michalowski AM, Simmons JK, Keats J, Thomas CJ, Mock BA. Drug combinations identified by high-throughput screening promote cell cycle transition and upregulate Smad pathways in myeloma. Cancer Lett. 2023 Aug 1;568:216284. doi: 10.1016/j.canlet.2023.216284. Epub 2023 Jun 24. PMID: 37356470; PMCID: PMC10408729.
SEQUENCE No. (e.g., 1, 2, 3, etc.); […] (e.g., Cells, Incubation, Reagent, etc.); VALUE and DESCRIPTION.
1; Cells; 5 uL; white, solid bottom 1536-well Greiner assay plate.
2; Compounds; 23 nL; Kalypsis pin tool (Wako USA) equipped with a 1536-well pin head to transfer to the assay plates.
3; Incubation; 48 hours; 37C incubation.
4; Reagent;5uL; CellTiter Glo (Promega).
5; Detector; 425V; Luminescence; Viewlux PerkinElmer.
NOTES (numbers refer to Sequence numbers above)
1. The cell-based screening methods employed in this study were like those previously published. Briefly, the corresponding myeloma cell lines were screened in 1,536-well plates with 500 cells, 5-uL per well for inhibition of cell viability (assessed by measuring ATP levels with CellTiterGlo).
2. NCATS MIPE 4.0 library of approved and investigational drugs were added using the Kalypsis pin tool. Wells treated with DMSO only for 100% viability and media only for 0% viability were used as controls.
3. The assay plates were covered and incubated for 48 hours in a 37C, 5% CO2 incubator with controlled humidity.
4. After 48 hours, CellTilter-GloTM luminescent substrate mix (Promega) reagent was added to the assay plate and plates we incubated for 5 min at room temperature.
5. Signal was measured as median relative luminescence units on a ViewLux (PerkinElmer) multiplate reader.
[1] Heske CM, Davis MI, Baumgart JT, Wilson K, Gormally MV, Chen L, Zhang X, Ceribelli M, Duveau DY, Guha R, Ferrer M, Arnaldez FI, Ji J, Tran HL, Zhang Y, Mendoza A, Helman LJ, Thomas CJ. Matrix Screen Identifies Synergistic Combination of PARP Inhibitors and Nicotinamide Phosphoribosyltransferase (NAMPT) Inhibitors in Ewing Sarcoma. Clin Cancer Res. 2017 Dec 1;23(23):7301-7311. doi: 10.1158/1078-0432.CCR-17-1121. Epub 2017 Sep 12. PMID: 28899971; PMCID: PMC6636827.
Potency means the concentration at half of the fitted maximal effect.

Row | Compound | Potency | viability (% of control) [%]
1 | CCC1(c2ccccc2)C(=O)NCNC1=O | 2.96 µM (active) | 
2 | COc1ccccc1N1CCN(CC(O)COc2cccc3ccccc23)CC1 (stereo not given) |  | 109
3 | O=C1N(c2ccccc2)c2ccccc2C1(Cc1ccncc1)Cc1ccncc1 | 20.9 µM (active) | 
4 | COc1cc2c(c(OC)c1OC)-c1ccc(OC)c(=O)cc1[C@@H](NC(C)=O)CC2 |  | 8.27
5 | CCCNCC(O)COc1ccccc1C(=O)CCc1ccccc1 (stereo not given) |  | 87
6 | CC1(C)O[C@H]2CC(=O)OC[C@]23[C@H]2CC[C@@]4(C)[C@H](c5ccoc5)OC(=O)[C@H]5O[C@]54[C@]2(C)C(=O)C[C@@H]13 |  | 123
7 | O=C(c1ccc(F)cc1)C1CCN(CCn2c(=O)[nH]c3ccccc3c2=O)CC1 |  | 90.5
8 | CN(C)c1nc(N(C)C)nc(N(C)C)n1 |  | 103
9 | Clc1ccc(C(c2ccccc2Cl)C(Cl)Cl)cc1 (stereo not given) |  | 83.3
10 | CC[N+](CC)(CC)CCOc1cccc(OCC[N+](CC)(CC)CC)c1OCC[N+](CC)(CC)CC |  | 85.8
11 | Nc1c2c(nc3ccccc13)CCCC2 |  | 107
12 | NCCS(=O)(=O)O |  | 110
13 | CCOC(=O)C(C)(C)Oc1ccc(Cl)cc1 |  | 124
14 | C[C@@H]1CC(=O)NN=C1c1ccc(NN=C(C#N)C#N)cc1 | 14.8 µM (active) | 
15 | O=C(Nc1ccc([N+](=O)[O-])cc1Cl)c1cc(Cl)ccc1O | 0.526 µM (active) | 
16 | COc1ccccc1OCCNCC(O)COc1cccc2[nH]c3ccccc3c12 (stereo not given) |  | 83.8
17 | CCc1cccc2c3c([nH]c12)C(CC)(CC(=O)O)OCC3 (stereo not given) |  | 127
18 | CC(=O)OCC(CCn1cnc2cnc(N)nc21)COC(C)=O |  | 109
19 | NCCc1cnc[nH]1 |  | 126
20 | CC#C[C@]1(O)CC[C@H]2[C@@H]3CCC4=CC(=O)CCC4=C3[C@@H](c3ccc(N(C)C)cc3)C[C@@]21C | 0.833 µM (active) | 

Row | Compound | Potency | viability (% of control) [%]
21 | NCCCCCC(=O)O |  | 116
22 | CN(CCOc1ccc(NS(C)(=O)=O)cc1)CCc1ccc(NS(C)(=O)=O)cc1 |  | 131
23 | CC(C)NCC(O)COc1ccc(CCOCC2CC2)cc1 (stereo not given) |  | 92.5
24 | NC12CC3CC(CC(C3)C1)C2 |  | 83.6
25 | Cc1cn([C@H]2C[C@H](N=[N+]=[N-])[C@@H](CO)O2)c(=O)[nH]c1=O | 20.9 µM (active) | 
26 | COC(=O)Nc1nc2ccc(C(=O)c3cccs3)cc2[nH]1 | 0.0235 µM (active) | 
27 | CC1(CN2CCC(n3c(=O)[nH]c4ccccc43)CC2)OCc2ccccc2-n2cccc21 (stereo not given) | 13.2 µM (active) | 
28 | CN(C)CCOC(c1ccccc1)c1ccccc1 | 7.43 µM (active) | 
29 | COc1cc2nc(N(C)CCCNC(=O)C3CCCO3)nc(N)c2cc1OC (stereo not given) |  | 85.7
30 | Cc1ccc(-c2cc(C(F)(F)F)nn2-c2ccc(S(N)(=O)=O)cc2)cc1 |  | 84.2
31 | CC(C)NCC(O)c1ccc(O)c(O)c1 (stereo not given) | 1.48 µM (active) | 
32 | O=c1[nH]cc(F)c(=O)[nH]1 |  | 107
33 | Nc1nc2c(ncn2COC(CO)CO)c(=O)[nH]1 | 23.5 µM (active) | 
34 | CN(C)CCC=C1c2ccccc2C=Cc2ccccc21 |  | 101
35 | CS(=O)(=O)CCNCc1ccc(-c2ccc3ncnc(Nc4ccc(OCc5cccc(F)c5)c(Cl)c4)c3c2)o1 | 1.66 µM (active) | 
36 | COc1ccc(C2CNC(=O)C2)cc1OC1CCCC1 (stereo not given) |  | 115
37 | CN1CCN(C2=Nc3cc(Cl)ccc3Nc3ccccc32)CC1 |  | 86.5
38 | Cc1ccc(C(=O)Nc2ccc(S(=O)(=O)O)c3cc(S(=O)(=O)O)cc(S(=O)(=O)O)c23)cc1NC(=O)c1cccc(NC(=O)Nc2cccc(C(=O)Nc3cc(C(=O)Nc4ccc(S(=O)(=O)O)c5cc(S(=O)(=O)O)cc(S(=O)(=O)O)c45)ccc3C)c2)c1 | 5.9 µM (active) | 
39 | Cc1ccccc1N1C(=O)c2cc(S(N)(=O)=O)c(Cl)cc2NC1C (stereo not given) |  | 97.8
40 | CN(C)C(=N)N=C(N)N |  | 108
